Measured values reported in PubChem BioAssay (NCI).
Compounds without any hit were thinned out: in the full panel of roughly 83,000, 20% have a hit.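 Compound tested at a single concentration for 48 hours in 96-well plates; a percent growth value below 10 was scored as active.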 Unmarked numbers belong to inactive results. Activity calls are given as the source filed them.

Legend:
Assay in all cases: NCI-60 one-dose screen, 48 h (100 = growth as untreated, 0 = no growth, -100 = all killed)
Details in all cases: 10 µM unless noted
EKVX NSCLC = tested on: EKVX NSCLC
SN12C renal = tested on: SN12C renal
UO-31 renal = tested on: UO-31 renal
TK-10 renal = tested on: TK-10 renal
ACHN renal = tested on: ACHN renal
CAKI-1 renal = tested on: CAKI-1 renal
A498 renal = tested on: A498 renal
CCRF-CEM leukemia = tested on: CCRF-CEM leukemia
MOLT-4 leukemia = tested on: MOLT-4 leukemia
RPMI-8226 leukemia = tested on: RPMI-8226 leukemia
OVCAR-8 ovarian = tested on: OVCAR-8 ovarian
OVCAR-5 ovarian = tested on: OVCAR-5 ovarian
OVCAR-4 ovarian = tested on: OVCAR-4 ovarian
SK-OV-3 ovarian = tested on: SK-OV-3 ovarian
IGROV1 ovarian = tested on: IGROV1 ovarian
OVCAR-3 ovarian = tested on: OVCAR-3 ovarian
HS 578T breast = tested on: HS 578T breast
NCI/ADR-RES ovarian = tested on: NCI/ADR-RES ovarian
T-47D breast = tested on: T-47D breast
SR leukemia = tested on: SR leukemia

Row | SMILES | growth (EKVX NSCLC) | growth (SN12C renal) | growth (UO-31 renal) | growth (TK-10 renal) | growth (ACHN renal) | growth (CAKI-1 renal) | growth (A498 renal) | growth (CCRF-CEM leukemia) | growth (MOLT-4 leukemia) | growth (RPMI-8226 leukemia) [%] | growth (OVCAR-8 ovarian) | growth (OVCAR-5 ovarian) | growth (OVCAR-4 ovarian) | growth (SK-OV-3 ovarian) | growth (IGROV1 ovarian) | growth (OVCAR-3 ovarian) | growth (HS 578T breast) | growth (NCI/ADR-RES ovarian) | growth (T-47D breast) | growth (SR leukemia)
1 | COc1ccc(-c2cn(-c3ccccc3)c(-c3ccccc3)n2)cc1OC | 84.9% | 71.9% | 52.1% | 99.4% | 64.4% | 79.3% | 104% | -66.6% (active) | 77% | 25.8 | 75.3% | 119% | 67.3% | 209% | 83.7% | 37.2% | 103% | 86.2% | 131% | 
2 | COc1ccc(/C=C2\COc3ccc(O)c(O)c3C2=O)cc1OC | 42.2% | -67.7% (active) | -87.9% (active) | 5.44% (active) | -56.3% (active) | 11.1% | 105% | -13.9% (active) | -21.5% (active) |  | 8.42% (active) | -16.6% (active) | 30.1% | 40.2% | -33.4% (active) | -16.7% (active) | 17.8% | 2.76% (active) | -5.4% (active) | -1.26% (active)
3 | CC[C@H](C)C(=O)O[C@H]1C[C@@H](C)C=C2C=C[C@H](C)[C@H](CC[C@@H]3C[C@@H](O)CC(=O)O3)[C@H]21 | 62.4% | 42.5% | 74.7% | 104% | 32.9% | 20.7% | -27.9% (active) | 72.9% | 90.8% | 71.8 | 61.9% | 87.2% | 111% | 83.7% | 55.9% | 102% | 94% | 32.1% | 96.7% | 
4 | Cc1cc(O)c2c(c1)C[C@H]1[C@@H]3CC[C@H]4CC(=O)CC[C@]4(C)[C@H]3CC(=O)[C@]21C | 49.8% | 81.3% | 113% | 92.5% | 94.7% | 83.9% | 103% | 58.8% | 53.7% | 56.6 | 97.4% | 79.7% | 109% | 114% | 126% | 98% | 33% | 83.8% | 67.9% | 
5 | CC(=O)Oc1ccc(C23c4ccccc4C2(OC(C)=O)c2cc(OC(C)=O)ccc23)cc1 (stereo not drawn) | 69.4% | 81.7% | 11% | 63.9% | 29.4% | 85.2% | 114% | 41.8% | 67.6% |  | 49.6% | 86% | 92.3% | 110% | 91.9% | 78.2% |  | 39.3% | 38.9% | -2.28% (active)
6 | OCCOc1c(Cl)cc(Cl)cc1Cl | 106% | 89.8% | 87.8% | 113% | 99.3% | 93.8% | 70.7% | 113% | 111% | 119 | 104% | 92.6% | 98.1% | 106% | 115% | 118% | 98.4% | 102% | 109% | 
7 | Oc1ccc(Cc2ccc(O)c(C3CC(c4ccc(Cl)cc4)=NN3)c2)cc1C1CC(c2ccc(Cl)cc2)=NN1 (stereo not drawn) | -6.4% (active) | 24.9% | -22.4% (active) | 21% | 16.5% | -49.4% (active) | 33.8% | 8.95% (active) | -5.34% (active) | 17.4 | 15.8% | 37.8% | 43.5% | 50.5% | 18.5% | 10% (active) | 13.8% | 4.68% (active) | 38.3% | 
8 | CC(=O)c1ccc2c3c(n(C)c2c1)CCCC3 | 88.3% | 97.2% | 112% | 85.4% | 105% | 102% | -76.1% (active) | 86.6% | 76.5% | 90.2 | 106% | 91.7% | 106% | 110% | 104% | 111% | 141% | 96.9% | 109% | 
9 | CCOC(=O)c1cc(-c2cccnc2)nc2c(Cl)cc(Cl)cc12 | 96.5% | 86.6% | 75% | 75.7% | 73.8% | 105% | 103% | 88.9% | 98.9% |  | 104% | 92% |  | 91.2% |  | 80% | 95% | 94% | 85.3% | 117%
10 | CN(CC(=O)Nc1nc2ccccc2[nH]1)S(=O)(=O)c1ccc(Cl)cc1 | 95.4% | 93.9% | 28.8% | 118% | 83.5% | 89.8% | 91.7% | 44.6% | 58.5% | 57.5 | 95.2% | 96.4% | 93.6% | 96.5% | -28.9% (active) | 91% | 87.2% | 88.3% | 77% | 
11 | Cc1scc2c1N(C(=O)CN1CCN(C)CC1)c1ccccc1NC2=O | 107% | 101% | 85.9% | 105% | 102% | 99.5% | 122% | 108% | 96.5% | 113 | 102% | 118% | 101% | 105% | 108% | 108% | 112% | 108% | 102% | 
12 | CCCCCCCC/C=C\CCCCCCCCOc1ccccc1CC(=O)NCC[N+]1(C)CCCC1 | 93% | 49.5% | 99.2% | 70.5% | 107% | 97.4% | 93.2% | 39.3% | 65% |  | 80.9% | 62.1% | 86.8% | 89.6% | 10.9% | 91.8% | 86.9% | 110% | 90.5% | 28%
13 | CCCCN(CCCC)CCCOC(=O)c1ccc(N)cc1 | 94.3% | 82% | 81.2% | 103% | 91.9% | 90.5% | 104% | 96.8% | 93.2% | 68 | 73% | 97% | 84.2% | 83.3% | 75.8% | 102% | 82.2% | 94.2% | 88% | 
14 | Cc1ccc(C=C2C(Cl)=C(Cl)C(Cl)=C2Cl)cc1 | -10.6% (active) | -43.4% (active) | -88% (active) | -44.6% (active) | -54.8% (active) | -35.1% (active) | -88.8% (active) | -45.2% (active) | 18.3% |  | -42.9% (active) | -80.7% (active) | -35.3% (active) | -38.5% (active) |  | -85.1% (active) | -9.6% (active) | -3% (active) | -44.6% (active) | 19%
15 | Nc1ccccc1-c1ccc([N+](=O)[O-])cc1 | 74.6% | 60.3% | 43.3% | 72.7% | 46.1% | 30.3% | 75.9% | 24.6% | 30.5% |  | 75.3% | 75% | 63.2% | 90.6% | 56.2% |  |  | 52.2% | 38.6% | 34.8%
16 | COc1cc2c(c(OC)c1OC)-c1ccc(NN(C(=O)c3ccccc3)C(=O)c3ccccc3)c(=O)cc1[C@@H](NC(C)=O)CC2 (tested in a mixture with another compound) | 30.8% | 64.8% | 62.3% | 40.8% | 63% | -2.24% (active) | 15.1% | 41.9% | 22.8% | 66.6 | 47.1% | 68% | 63.4% | 20.8% | 12.3% | 2.09% (active) | -6.83% (active) | 74% | 41.7% | 
